FUS yeast rescue – rescues growth of FUS-expressing yeast. S. cerevisiae FUS-expressing, growth rescue, OD600, 24 h. Potency, µM (titrated, usually from 76.6 µM), hits mostly activators. 0.24% of 390,000 active. AID 1347120;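 further: plate controls were DMSO vehicle for no effect and reference control for full effect; nearly all actives have a fitted effect of over 55% in size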
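Galactose (2%) drives FUS expression in yeast precultured in raffinose; seeding density OD 0.005. Test compounds incubated 24hr at 30C and 99% humidity before absorbance at 600 nm was measured.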
Abeta rescue – compounds reversing amyloid beta toxicity in yeast; yeast expressing A-beta42, growth rescue, OD600, 48 h; response scale: 0% DMSO, 100% iron-clioquinol control; Potency, µM (top dose mostly 46.1 µM), most hits filed as activators; 0.063% of 410,000 active; AID 1347071; further: nearly all actives have a fitted effect of over 55% in size
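Yeast growth medium received pinned compounds, then yeast cells expressing toxic A-beta were added; plates incubated at 30 C for 48 hr. Growth read as absorbance at 600 nm, normalized to DMSO and equimolar FeCl3 plus clioquinol controls.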
aSyn rescue – inhibitors of alpha-synuclein toxicity in yeast; Yeast expressing alpha-synuclein, growth rescue, BacTiter-Glo, 24 h; Potency, µM (highest dose often 46.1 µM), without a hit: top-dose growth rescue (activation), actives largely listed as activators; AID 652106; 0.14% of 370,000 active; further: % of control where 0% means no effect; nearly all actives have a fitted effect of over 65% in size
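Readout is rescue of growth in alpha-synuclein-expressing yeast, so inhibitors of toxicity appear as activators. Growth after 24 hr at 30 deg C in galactose medium is quantified by luminescence.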
TDP43 rescue – TDP-43 toxicity inhibition in yeast; 1.8% of 410,000 active; Potency, µM (series often up to 46.1 µM), inactives show at the top dose growth rescue (activation), most hits filed as activators; TDP-43 expressing yeast growth rescue, BacTiter-Glo, 24 h; further: % of control where 0% means no effect; nearly all actives have a fitted effect of over 50% in size
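Yeast expressing TDP-43 (pregrown in raffinose, seeded at OD600=0.02 in galactose medium) exposed to compounds 24 hr at 30 deg C. Growth read by BacTiter-Glo luminescence; rescue of toxicity appears as increased signal.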
An asterisk follows results filed as active; i = inactive; ? = inconclusive; · = no result given; ! = repeats disagree; [ ] = remark or other dose. A selection: hits, their analogues and other compounds. The true share with any hit is near 2.1%. The call rests on the fitted dose curve; in most records, active means well fitted curve in the direction sought with a large enough effect; inconclusive means small, poorly fitted or top-dose-only effect, or another doubt; inactive means no such curve, though single readings can be large; an effect the other way counts as inactive or inconclusive. Potency means the concentration at half of the fitted maximal effect.

SMILES	FUS yeast rescue	Abeta rescue	aSyn rescue	TDP43 rescue
COc1ccc(CCN2C(=O)CN(C3CCC(C)CC3)C(=O)C2c2ccc(OC(C)C)c(OC)c2)cc1OC (stereo unspecified)	i	i	·	-16%
Cc1nc2c(OCCOc3ccc(F)cc3)cccn2c1N(C)C(=O)CCC1CCCC1	i	i	10%	35%
c1ccc2cc3[nH]c(CNc4nc(N5CCOCC5)nc5c4ncn5-c4ccsc4)nc3cc2c1	14µM*	·	·	·
COc1ccc(C(=O)Nc2cc(C(=O)O)cc(C(=O)O)c2)cc1Cl	i	i	-5%	-24%
Cc1cccc2c1nc(-c1ccccc1)n1cnnc21	i	i	2%	14µM*
O=C(CN1c2cccc3cccc(c23)S1(=O)=O)NCc1ccc2c(c1)OCO2	i	i	21%	-4%
CCCCNC(=O)OCCCN1CCC2(CCC(c3ccccc3)CC2)C1 (stereo unspecified)	i	·	·	·
Nc1ccc(N2CCN(c3ccc(Cl)c(Cl)c3)CC2)cc1	·	i	12%	8.9µM*
O=C(CSc1cn(CC(=O)N2CCCC2)c2ccccc12)Nc1cc(C(F)(F)F)ccc1Cl	?	i	·	?
O=C(CCOc1ccccc1)N(Cc1cccnc1)c1nc2c(F)cccc2s1	i	i	·	5%
O=c1cc(CSc2ccc([N+](=O)[O-])cc2)nc2sccn12	i	i	16µM*	15%[9.22 µM]
COC(=O)C1=NN(C(=O)c2ccc(C)cc2)C(O)(c2ccc(Cl)cc2)C1 (stereo unspecified)	?	i	11µM*	?
CCN(CC)C(=O)OCc1c(-c2cccc(OC)c2)ncc2ccccc12	i	i	-14%	11µM*
COc1ccc(C2=Nn3c(nnc3C3CCCCC3)SC2)cc1	i	·	·	·
CCC(=O)OCn1nnc2ccccc2c1=O	i	i	0%	14%
COc1ccc(CCNC(=O)c2oc3ccccc3c2C)cc1	i	i	-1%	38%
CCCN1CCOC(CC(=O)Nc2ccc([N+](=O)[O-])cc2)C1=O (stereo unspecified)	i	i	3%	20µM*
O=C(N/N=C/c1ccncc1)c1ccccc1	i	i	-5%	-8%
Cc1cccc(C(=O)O/N=C(\N)c2ccc(Cl)cc2)c1	i	i	-24%	10µM*
Cn1c(-c2ccc(S(=O)(=O)N3CCCC3)cc2)csc1=Nc1ccc(Cl)c(Cl)c1	i	i	·	?
COc1ccccc1C1N=C(Nc2nc3ccccc3o2)NC2=C1C(=O)CC(C)(C)C2 (stereo unspecified)	·	·	6%	·
C=CCN1C(=O)[C@@H](CC(=O)NCCCC)[C@]2(C(=O)OC)CCCCC=C12	i	·	·	·
CC(=O)Oc1ccc2nc(/C=C/c3ccccc3)oc(=O)c2c1	i	i	0%	3.5µM*
CCOC(=O)Cn1cc(CN2C(C(=O)OC)CN(CCO)CCS2(=O)=O)nn1 (stereo unspecified)	i	·	·	·
CCOc1nc(Nc2ccc(Cl)cc2)nc(OCC)n1	i	i	-2%	11µM*
SMILES	FUS yeast rescue	Abeta rescue	aSyn rescue	TDP43 rescue
Cn1cccc1CNC(=O)Nc1ccccc1	22µM*	i	0%	-13%
Cc1cccc(N/C=C/c2onc(C)c2[N+](=O)[O-])c1	i	i	-5%	-15%
S=C(Nc1ccccc1)N1CCc2ccccc21	i	?	1%	13µM*
OC(c1ccccc1)c1nc(-c2cc(F)cc(F)c2)cs1 (stereo unspecified)	i	i	18%	?
Cc1cccc(C(=O)O/N=C(\N)Cc2cccc3ccccc23)c1	i	i	-77%	-53%
COc1ccc(C(=O)O/N=C(\N)c2ccc(Br)cc2)cc1	i	i	-26%	2.5µM*
O=C(Oc1ccc2ccc(O)cc2c1)c1ccccc1Cl	i	i	-12%	14µM*
CCC(=O)Nc1cc(C(=O)OC(C(=O)c2ccc(C)c(C)c2)c2ccccc2)ccc1C (stereo unspecified)	10µM*	i	-1%	0%
COC(=O)C(=Cc1ccccc1[N+](=O)[O-])C(=O)OC	i	i	0%	16µM*
O=C1C=C(c2ccc(OC(F)(F)F)cc2)C[C@@H](c2ccc(F)cc2)C1	i	?	-7%	14µM*
O=C(CSc1nnc(Cc2cccs2)n1-c1ccc(Cl)cc1)Nc1ccc(OCc2ccccc2)cc1	i	·	·	·
O=C(CSc1nc(=O)n2cc(Cl)ccc2n1)Nc1cccc2ccccc12	i	i	5%	7.1µM*
CC(=O)C(C(c1ccccc1)c1c[nH]c2ccccc12)[N+](=O)[O-] (stereo unspecified)	i	?	?	13µM*
Cc1ccc(-c2cc(C(=O)NN=Cc3ccc(-c4ccccc4)cc3)[nH]n2)cc1	i	·	·	·
Cc1ccc(C2=CC(c3ccccc3C)n3c(nc4ccccc43)N2)cc1 (stereo unspecified)	i	i	·	10µM*
CCC(=O)NC(=S)NNC(=O)c1ccc(OC)cc1	i	10µM*	10µM*	20%
CC(=O)N1CCc2c(sc3c2c(=O)n(-c2ccccc2)c(=O)n3Cc2ccccc2Cl)C1	·	i	0%	9%
O=C(C1COc2ccccc2O1)N1CCN(c2nc3ccc([N+](=O)[O-])cc3s2)CC1 (stereo unspecified)	i	i	-6%	?
O=C(NC1CCCCN(Cc2cccc(C(F)(F)F)c2)C1=O)c1c(F)cccc1F (stereo unspecified)	i	·	·	·
O=C(COC(=O)C12CC3CC(CC(C3)C1)C2)Nc1ccc(OC(F)F)cc1	i	?	·	18µM*
COc1ccc(CNc2nc(-c3ccco3)nn2C(=O)CC(C)C)cc1	i	i	·	30%
CCn1c(SCC(=O)Nc2ccc3c(c2)c2ccccc2n3CC)nnc1-c1ccco1	25µM*	i	-11%	20%
CCOC(=O)CSc1nnc2c3ccccc3n(C)c2n1	i	i	-1%	13µM*
O=C(CN1C(=O)COc2ccc(S(=O)(=O)N3CCOCC3)cc21)N1CCN(c2ccc(F)cc2)CC1	i	i	-1%	8%
COc1cc(/C=C2\C(=O)ON=C2c2ccc(Cl)cc2)ccc1O	?	i	4%	?
O=C(Nc1nc(-c2ccccn2)cs1)c1cc(Cl)ccc1[N+](=O)[O-]	i	13µM*	?	?
CCOC(=O)CCS(=O)(=O)c1nc(-c2ccccc2)cc(C(F)(F)F)n1	·	i	-6%	16µM*
Cc1ccc(CN2CCCCC(NC(=O)Nc3cccc([N+](=O)[O-])c3)C2=O)cc1 (stereo unspecified)	i	·	·	·
Cc1[nH]c2ccccc2c1C(c1c[nH]c2ccccc12)c1c(C)[nH]c2ccccc12	·	·	11%	·
